In PubChem BioAssay (NCATS):
“And” between values parts separate entries of the source, which are not always exact repeats. Identical values can stand only once. Records with an inconclusive call do not appear. A call without a number means that no potency is given here. A number with no mark means an inactive call. The source made the active and inactive calls. The call rests on the fitted dose curve; in most records, active means well fitted curve in the direction sought with a large enough effect; inconclusive means small, poorly fitted or top-dose-only effect, or another doubt; inactive means no such curve, though single readings can be large; an effect the other way counts as inactive or inconclusive.

Tests used:
[1] = biological target: Cytochrome P450 3A7 (Homo sapiens) (UniProt P24462); assay: Cytochrome P450 family 3 subfamily A member 7 (CYP3A7) small molecule antagonists: luciferase biochemical qHTS assay (AID 1963596); further: nearly all actives have a fitted effect of over 40% in size
Procedure, shortened: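 Recombinant CYP3A7 P450-Glo luminescent assay: enzyme-proluciferin substrate mix preincubated with compound 10 min at room temperature, reaction started with NADPH regeneration system for 1 h. Luciferin detected by luminescence; ketoconazole as positive control.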

[2] = Viability qHTS for spleen associated tyrosine kinase inhibitor (SYKi) naive MV4-11 cells (AID 1963823); further: nearly all actives have a fitted effect of over 40% in size; further: potency means the concentration at half of the fitted maximal effect
Procedure, shortened: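 CellTiter-Glo luminescence, 10 min room-temperature incubation, gave viability. Cells: naive MV4-11 (500/well), treated 72 hr at 37 C, 5% CO2.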

[3] = Viability qHTS for spleen associated tyrosine kinase inhibitor (SYKi) drug resistant MV4-11 cells (AID 1963824); further: nearly all actives have a fitted effect of over 35% in size; further: potency means the concentration at half of the fitted maximal effect
Procedure, shortened: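 CellTiter-Glo luminescence, read 10 min after reagent addition, reports viability after a 72 hr compound exposure. Cells are an MV4-11 line made resistant to SYK inhibition, seeded at 500 per well onto compound-containing plates.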

[4] = Cellular viability qHTS for adrenocortical cancer (ACC) cell line SW-13 (AID 1963989); conditions: SW-13 ACC cells viability, CellTiter-Glo, 48 h; activity (max response): active compounds read low; further: nearly all actives have a fitted effect of over 65% in size; further: potency means the concentration at half of the fitted maximal effect;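 on activity (max response): cells grown in serum-free medium with ITS supplement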
Procedure, shortened: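 Compound titrations (up to 46 uM final, in DMSO) were applied to SW-13 cells for 48 h at 37C/5% CO2. Reading used CellTiter-Glo after 20 min at room temperature; fitted curves yielded IC50 and efficacy.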

[5] = Cellular viability qHTS for adrenocortical cancer (ACC) cell line NCI-H295R (AID 1963990); further: nearly all actives have a fitted effect of over 60% in size; further: potency means the concentration at half of the fitted maximal effect
Procedure, shortened: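 Readout: CellTiter-Glo luminescence, 20 min RT. Exposure: 48 h, 37C/5% CO2. Cells: NCI-H295R, ITS-DMEM serum-free. Range: up to 46 uM. Analysis: 4PL fit, IC50 plus efficacy.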

Cytochrome P450 3A7 (Homo sapiens), sequence (P24462 whole entry, looked up): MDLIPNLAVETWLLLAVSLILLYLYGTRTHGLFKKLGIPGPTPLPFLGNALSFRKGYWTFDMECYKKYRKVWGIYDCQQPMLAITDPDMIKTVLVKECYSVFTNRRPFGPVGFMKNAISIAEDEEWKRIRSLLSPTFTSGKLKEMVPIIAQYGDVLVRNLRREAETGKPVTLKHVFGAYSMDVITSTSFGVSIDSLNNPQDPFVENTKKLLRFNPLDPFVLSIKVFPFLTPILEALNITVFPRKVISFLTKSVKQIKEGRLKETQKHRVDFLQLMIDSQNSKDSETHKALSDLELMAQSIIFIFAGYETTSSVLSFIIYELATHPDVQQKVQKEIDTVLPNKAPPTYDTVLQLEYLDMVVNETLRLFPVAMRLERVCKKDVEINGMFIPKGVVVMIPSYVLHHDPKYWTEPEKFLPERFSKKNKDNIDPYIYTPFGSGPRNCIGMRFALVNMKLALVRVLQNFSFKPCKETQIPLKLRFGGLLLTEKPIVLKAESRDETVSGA

Structure (SMILES)	Potency [1]	Potency [2]	Potency [3]	activity (max response) [4]	Potency [5]	Potency [4]
CC1(c2ccccc2)OC(C(=O)O)=CC1=O (stereo not given)	inactive	inactive	inactive	-17.9%	inactive	–
CN(C)CCN(Cc1cccs1)c1ccccn1	inactive	inactive	inactive	15.3%	inactive	–
C=Cc1c(C)c2cc3[nH]c(cc4nc(cc5nc(cc1[nH]2)C(C)=C5CCC(=O)O)C(CCC(=O)O)=C4C)c(C)c3C=C	inactive	inactive	inactive	-8.14%	inactive	–
O=C(NCCN1CCOCC1)c1ccc(Cl)cc1	inactive	inactive	inactive	1.07%	inactive	–
NC(=O)COCCN1CCN(C(c2ccccc2)c2ccc(Cl)cc2)CC1 (stereo not given)	inactive	inactive	inactive	0.82%	inactive	–
C=CCn1c(=O)n([C@@H]2O[C@H](CO)[C@@H](O)[C@H]2O)c2nc(N)[nH]c(=O)c21	inactive	inactive	inactive	10.8%	inactive	–
CC1(C)O[C@@H]2C[C@H]3[C@@H]4C[C@H](F)C5=CC(=O)C=C[C@]5(C)[C@@]4(F)[C@@H](O)C[C@]3(C)[C@]2(C(=O)CO)O1	inactive	inactive	20900 nM (active)	-5.78% and 9.51%	inactive	–
CC(=O)N(CC(O)CO)c1c(I)c(C(=O)NCCO)c(I)c(C(=O)NCC(O)CO)c1I (stereo not given)	inactive	inactive	inactive	7.39%	inactive	–
Cn1c(=O)c2c(ncn2CC2OCCO2)n(C)c1=O	inactive	inactive	inactive	8.06% and -6.96%	inactive	–
CC[N+](C)(C)c1cccc(O)c1	inactive	inactive	inactive	8.29%	inactive	–
CCOC(=O)c1ccc(OCCN2C[C@H](O)[C@@H](O)[C@H](O)[C@H]2CO)cc1	inactive	inactive	inactive	-1.86%	inactive	–
CCCN(CCC)C(=O)C(CCC(=O)O)NC(=O)c1ccccc1 (stereo not given)	inactive	inactive	inactive	0.293% and -17.2%	inactive	–
Cc1coc2ccccc2c1=O	inactive	inactive	inactive	19.3%	inactive	–
C/C(=N\O)c1ccc(OCC(=O)N2CCCCC2)cc1	inactive	inactive	inactive	-4.8%	inactive	–
NC(=O)c1ncn([C@@H]2O[C@H](CO)[C@@H](O)[C@H]2O)c1N	inactive	inactive	inactive	3.4% and 2.54%	inactive	–
C[N+]1(C)CCC(=C(c2ccccc2)c2ccccc2)CC1	inactive	inactive	inactive	-4.49%	inactive	–
COc1ccc(CN(CCN(C)C)c2ncccn2)cc1	inactive	inactive	inactive	-7.84%	inactive	–
COC(=O)c1ccccc1C(=O)c1ccc(OCCN2CCCCC2)cc1	inactive	inactive	inactive	-0.425%	inactive	–
OC[C@H]1O[C@@H](O[C@@H]2[C@@H](CO)O[C@](O)(CO)[C@H]2O)[C@H](O)[C@@H](O)[C@H]1O	inactive	inactive	inactive	1.01% and 4.87%	inactive	–
C[C@@]12C(=O)OC(=O)[C@]1(C)C1CCC2O1	inactive	2660 nM (active)	2990 nM (active)	–	2310 nM (active)	7310 nM (active)
CC(C)[C@@H]1CC[C@@H](C)CC1=O	inactive	inactive	inactive	11.9%	inactive	–
C=CCNC(N)=S	inactive	inactive	inactive	13%	inactive	–
NS(=O)(=O)c1ccc(C(=O)O)cc1	inactive	inactive	inactive	11.4%	inactive	–
CC(NC(CCc1ccccc1)C(=O)O)C(=O)N1C(=O)N(C)CC1C(=O)O (stereo not given)	inactive	inactive	inactive	6.3%	inactive	–
O=C1CC(c2ccc(Cl)cc2)CC(=O)N1	inactive	inactive	inactive	13.6%	inactive	–
CCCCCCCCCCCCCCCCCCN(C)C	inactive	inactive	inactive	-1.14%	inactive	–
